S2 tox – cell viability loss in ATXN counter-screen. S2 cells (HEK-293 line with an ATXN2-luciferase reporter) viability, CellTiter-Fluor protease fluorescence, 24 h. Potency, µM (highest dose often 56.7 µM), actives largely listed as cytotoxic. 400,000 compounds, 0.49% hits. AID 651635; further: nearly all actives have a fitted effect of over 40% in size
GLP1R ag – activates the human GLP-1 receptor; P43220; HEK293 GLP-1R CRE-luciferase, luminescence, 4-6 h; cells express a hypersensitive GLP-1R form; Potency, µM (doses to about 45.6 µM), without a hit: at the top dose activation, most hits filed as activators; 380,000 compounds, 0.007% hits; AID 624172; further: % of control where 0% means no effect
Target sequence (P43220 whole entry, looked up): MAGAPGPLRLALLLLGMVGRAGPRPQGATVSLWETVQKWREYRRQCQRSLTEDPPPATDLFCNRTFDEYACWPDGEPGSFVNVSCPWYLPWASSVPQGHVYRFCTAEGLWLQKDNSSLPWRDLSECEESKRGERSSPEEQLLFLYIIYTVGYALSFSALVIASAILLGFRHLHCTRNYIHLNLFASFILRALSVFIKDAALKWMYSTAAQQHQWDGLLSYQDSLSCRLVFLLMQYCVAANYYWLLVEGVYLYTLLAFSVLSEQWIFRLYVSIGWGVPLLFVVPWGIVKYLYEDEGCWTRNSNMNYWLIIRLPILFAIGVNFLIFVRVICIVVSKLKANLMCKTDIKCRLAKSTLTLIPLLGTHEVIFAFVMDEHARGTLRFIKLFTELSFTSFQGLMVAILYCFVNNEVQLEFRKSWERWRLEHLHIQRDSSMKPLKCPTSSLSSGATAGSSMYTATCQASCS
HepG2 tox-1 – counter-screen for TGF-b inhibitors: cytotoxicity in HepG2 cells | HepG2 CAGA-GFP viability, ATP luminescence, 18 h | Potency, µM (doses to about 46.1 µM), without a hit: top-dose activity change, negative = cytotoxicity, hits mostly cytotoxic | 410,000 compounds, 0.76% hits
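CellTiter-Glo luminescence gave cytotoxicity after 18 hours at 37 degrees C. The cells were HepG2 CAGA-GFP in 1% FBS DMEM, stimulated with 500 pg/mL TGF-beta after compound addition. %Activity was normalised to no-cell wells (complete cell-killing) and DMSO (no toxicity), and curves were fitted and classified.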
GLP-1R inv ag – GLP-1 receptor (human) inverse agonism; P43220; HEK293 GLP-1R CRE-luciferase, luminescence, 24 h; GLP-1R form is constitutively active; Potency, µM (doses to about 38.3 µM), for the others: at the highest dose activity change, negative = inhibition, usual class: inhibitors; 410,000 compounds, 1.6% hits; further: on the % scale 0 is the no-effect control and ±100 the full control effect; nearly all actives have a fitted effect of over 55% in size
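Using stably transfected HEK293 (constitutively active GLP-1R, cAMP-luciferase reporter), compounds were incubated 24 hr and luciferase measured by luminescence.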
ATXN2 expr inh – reduces ATXN2 reporter expression in HEK-293 cells. Potency, µM (series often up to 57 µM), inactives show top-dose activity change, negative = inhibition, usual class: inhibitors. 360,000 compounds, 0.72% hits. HEK-293 ATXN2-luciferase reporter, luminescence, 24 h. AID 1745845; further: on the % scale 0 is the no-effect control and ±100 the full control effect; nearly all actives have a fitted effect of over 55% in size
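ATXN2-luciferase reporter cells (luciferase flanked by upstream and downstream ATXN2 gene portions) were treated 24 h at 37 °C with compounds at up to 57 uM. SteadyGlo luminescence gave expression; GF-AFC fluorescence gave viability.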
TGFb inhibitor – TGF-b pathway inhibition. HepG2 CAGA-GFP TGF-b/SMAD3 reporter, GFP fluorescence, 18 h; TGF-beta stimulated, 500 pg/mL final. Potency, µM (doses to about 46.1 µM), for inactives: top-dose activity, negative = inhibition, hits mostly inhibitors. 410,000 compounds, 1.2% hits; further: on the % scale 0 is the no-effect control and ±100 the full control effect; nearly all actives have a fitted effect of over 65% in size
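Cell-based qHTS in HEPG2 carrying a CAGA-GFP Smad reporter; compounds added before 500 pg/mL final TGF-beta, 18 h incubation at 37 degrees C, GFP fluorescence quantified per cell by imaging cytometry.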
TGFb CAGA inh – confirmation of TGF-b signaling inhibitors in HepG2 reporter cells. shares compounds with TGFb inhibitor. HepG2 CAGA-GFP TGF-b reporter, GFP fluorescence, 18 h; cells stimulated with TGF-beta, 500 pg/mL. Potency, µM (series often up to 46.1 µM), inactives show at the highest dose activity, negative = inhibition, actives largely listed as inhibitors. 1,600 compounds, 63% hits. AID 720534; further: on the % scale 0 is the no-effect control and ±100 the full control effect; nearly all actives have a fitted effect of over 65% in size
HepG2 tox-2 – counter-screen for TGF-b inhibitors: cytotoxicity in HepG2 cells. HepG2 CAGA-GFP viability, ATP luminescence, 18 h; cells stimulated with TGF-beta, 500 pg/mL. 1,600 compounds, 27% hits. shares compounds with TGFb inhibitor. Potency, µM (highest dose often 46.1 µM), inactives show at the highest dose activity, negative = cytotoxicity, most hits filed as inhibitors; further: on the % scale 0 is the no-effect control and ±100 the full control effect; nearly all actives have a fitted effect of over 70% in size
CCL64 TGFb inh – orthogonal confirmation of TGF-b inhibitors in CCL64 cells; CCL64 CAGA-GFP reporter, TGF-b stimulated, GFP fluorescence, 18 h; Potency, µM (highest dose often 46.1 µM), for the others: at the top dose activity, negative = inhibition, most hits filed as inhibitors; 1,600 compounds, 41% hits; shares compounds with TGFb inhibitor; further: nearly all actives have a fitted effect of over 65% in size
COP TGFb inh – validation of TGF-b inhibitors in HepG2 COP promoter reporter; HepG2 COP-GFP TGF-b reporter, GFP fluorescence, 18 h; cells stimulated by added recombinant TGF-beta; shares compounds with TGFb inhibitor; 1,600 compounds, 3% hits; Potency, µM (titrated, usually from 46.1 µM), for the others: top-dose activity, negative = inhibition, actives largely listed as inhibitors; further: nearly all actives have a fitted effect of over 70% in size
* hit, by the source's call; [ ] = remark or other dose. Most compounds without a hit are left out; they make up all but 3.7% or so of the library. The call rests on the fitted dose curve; in most records, active means well fitted curve in the direction sought with a large enough effect; inconclusive means small, poorly fitted or top-dose-only effect, or another doubt; inactive means no such curve, though single readings can be large; an effect the other way counts as inactive or inconclusive. Potency means the concentration at half of the fitted maximal effect.

Results for CC1=C(C(=O)N(C(C)C)C(C)C)CC(CC(=O)NCCCCc2ccccc2)C(=O)N1Cc1ccc(F)cc1 (stereo not drawn) ?
S2 tox: inconclusive; GLP1R ag: 1%; HepG2 tox-1: 3%; GLP-1R inv ag: inconclusive; ATXN2 expr inh: inconclusive; TGFb inhibitor: 7.9µM*; TGFb CAGA inh: inconclusive; HepG2 tox-2: -6%; CCL64 TGFb inh: 23µM*; COP TGFb inh: -4%

How did COc1cccc(C2C3=C(N=c4s/c(=C\c5cccc(O)c5)c(=O)n42)c2ccccc2CC3)c1OC (stereo not drawn) do in these assays?
S2 tox: inactive; GLP1R ag: -6%; HepG2 tox-1: -27%; GLP-1R inv ag: -11%; ATXN2 expr inh: 0%; TGFb inhibitor: 18µM*; TGFb CAGA inh: 5.8µM*; HepG2 tox-2: inconclusive; CCL64 TGFb inh: 2.9µM*; COP TGFb inh: 31%

Results for O=C(Nc1cccc(Cl)c1)c1ccccc1 ?
S2 tox: inactive; GLP1R ag: 6%; HepG2 tox-1: -30%; GLP-1R inv ag: -27%; ATXN2 expr inh: 31%; TGFb inhibitor: -11%

How did O=C(C[C@H]1C/C=C\CC[C@H](Cc2ccc(F)cc2)C(=O)O[C@@H](c2ccccc2)CNC1=O)N[C@@H](CO)Cc1ccccc1 do in these assays?
S2 tox: inconclusive; GLP1R ag: 0%; HepG2 tox-1: -114%; GLP-1R inv ag: inconclusive; ATXN2 expr inh: inconclusive; TGFb inhibitor: 7.1µM*; TGFb CAGA inh: inconclusive; HepG2 tox-2: inconclusive; CCL64 TGFb inh: 13µM*; COP TGFb inh: 25%

Results for COc1ccc(S(=O)(=O)c2cn(C)c3cc(N4CCCCCC4)c(F)cc3c2=O)cc1 ?
HepG2 tox-1: -6%; GLP-1R inv ag: 12%; TGFb inhibitor: -1%

What do the screens show for `COC(=O)C1CCN(Cc2ccc3c(c2)CN(C(=O)c2ccc4nc(C)c(C)nc4c2)CCO3)CC1`?
S2 tox: inactive

What do the screens show for `O=C(Nc1ccc(S(=O)(=O)N2CCOCC2)cc1)c1cccs1`?
S2 tox: inactive; GLP1R ag: -2%; HepG2 tox-1: 1%; GLP-1R inv ag: -2%; ATXN2 expr inh: 1%; TGFb inhibitor: -4%

How did CCC(=O)N1CCN(c2ccc(NC(=O)c3ccc([N+](=O)[O-])o3)cc2Cl)CC1 do in these assays?
S2 tox: inconclusive; GLP1R ag: 17%; HepG2 tox-1: -87%; GLP-1R inv ag: 89%; ATXN2 expr inh: inconclusive; TGFb inhibitor: 7.9µM*; TGFb CAGA inh: 3.7µM*; HepG2 tox-2: 9.2µM*; CCL64 TGFb inh: 21µM*; COP TGFb inh: -15%

How did CC(C)n1c(C=C[C@H](O)C[C@H](O)CC(=O)O)c(-c2ccc(F)cc2)c2ccccc21 do in these assays?
ATXN2 expr inh: 28%

What do the screens show for `COc1cc(C(CCN2CCCC2)c2c(OC)cc(OC)c3c(-c4ccccc4)cc(=O)oc23)cc(OC)c1OC` (stereo not drawn)?
GLP1R ag: 23%; HepG2 tox-1: -78%; GLP-1R inv ag: 1%; ATXN2 expr inh: inconclusive; TGFb inhibitor: inconclusive

Results for COc1ccc(-c2cc3nc[nH]c(=O)c3s2)cc1 ?
S2 tox: inactive; GLP1R ag: -2%; HepG2 tox-1: -24%; GLP-1R inv ag: 9%; ATXN2 expr inh: 12%; TGFb inhibitor: -9%

How did O=C(Nc1ccc(Cl)c(Cl)c1)Nc1ccc(N2CCCC2)c(S(=O)(=O)Nc2ccccc2Cl)c1 do in these assays?
S2 tox: inconclusive; GLP1R ag: -15%; HepG2 tox-1: -26%; GLP-1R inv ag: inconclusive; ATXN2 expr inh: inconclusive; TGFb inhibitor: 3.2µM*; TGFb CAGA inh: 4.6µM*; HepG2 tox-2: 7.3µM*; CCL64 TGFb inh: 0.58µM*; COP TGFb inh: 86%

How did Cc1cc(Cl)n2c(nc3cc(F)c(F)cc32)c1C#N do in these assays?
S2 tox: inconclusive; GLP1R ag: -32%; HepG2 tox-1: -28%; GLP-1R inv ag: -3%[0.307 µM]; ATXN2 expr inh: inconclusive; TGFb inhibitor: 6.3µM*; TGFb CAGA inh: 1.3µM*; HepG2 tox-2: 5.8µM*; CCL64 TGFb inh: 1.3µM*; COP TGFb inh: 18µM*

What do the screens show for `Cc1ccccc1-c1nc2scc(CCNS(=O)(=O)c3ccccc3)n2n1`?
S2 tox: inactive; HepG2 tox-1: -67%; GLP-1R inv ag: 8%; ATXN2 expr inh: -12%; TGFb inhibitor: -29%

What do the screens show for `O=C(Nc1nnc(-c2cccs2)o1)c1cc(-c2ccccc2)nc2ccccc12`?
S2 tox: inconclusive; GLP1R ag: -3%; HepG2 tox-1: -11%; GLP-1R inv ag: inconclusive; ATXN2 expr inh: inconclusive; TGFb inhibitor: 11µM*; TGFb CAGA inh: 12µM*; HepG2 tox-2: inconclusive; CCL64 TGFb inh: 15µM*; COP TGFb inh: 27%
